The values below come from the supplement of paper PMC11732987, “Enantioselective OTUD7B fragment discovery through chemoproteomics screening and high-throughput optimisation” (Communications Chemistry, 2025).

A number with no mark means an inactive call.

Common to all, as to experiment: log2 ratio of Biotin-Ahx-Ub-VS probe labelling (fragment/DMSO); higher = less target engagement (more negative = stronger competition), active = hit call of the paper (q ≤ 0.05, log2 ratio ≤ -1)
Common to all, as to conditions: compound concentration: 200 uM; treatment time: 3 h

Experiment [1] addresses T1, OTUD6B (UniProt Q8N6M0).
T1 sequence (whole entry): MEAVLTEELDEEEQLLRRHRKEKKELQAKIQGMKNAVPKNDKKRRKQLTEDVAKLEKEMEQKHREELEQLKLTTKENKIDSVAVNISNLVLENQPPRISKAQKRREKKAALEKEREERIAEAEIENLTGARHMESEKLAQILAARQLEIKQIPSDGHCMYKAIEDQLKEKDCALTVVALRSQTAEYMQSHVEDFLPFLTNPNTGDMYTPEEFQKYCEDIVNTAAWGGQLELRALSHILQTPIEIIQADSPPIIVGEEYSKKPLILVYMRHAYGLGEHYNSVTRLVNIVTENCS
In short, it runs like this: (§1)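 Triplicate samples of HEK293T lysate, 495 µg each, received fragment at 200 µM or vehicle for 3 h, followed by Biotin-Ahx-Ub-VS (0.5 µM final) for 1 h. After NeutrAvidin enrichment of labelled DUBs and LysC/trypsin digestion, peptides were run by diaPASEF LC-MS/MS. The values are average log2 fragment/vehicle ratios from global-median-normalised Spectronaut label-free quantities, tested by unpaired t-test on proteins having ≥2 unique peptides.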

In experiment [2] the target is T2, OTUD7B (UniProt Q6GQQ9).
T2 sequence (whole entry): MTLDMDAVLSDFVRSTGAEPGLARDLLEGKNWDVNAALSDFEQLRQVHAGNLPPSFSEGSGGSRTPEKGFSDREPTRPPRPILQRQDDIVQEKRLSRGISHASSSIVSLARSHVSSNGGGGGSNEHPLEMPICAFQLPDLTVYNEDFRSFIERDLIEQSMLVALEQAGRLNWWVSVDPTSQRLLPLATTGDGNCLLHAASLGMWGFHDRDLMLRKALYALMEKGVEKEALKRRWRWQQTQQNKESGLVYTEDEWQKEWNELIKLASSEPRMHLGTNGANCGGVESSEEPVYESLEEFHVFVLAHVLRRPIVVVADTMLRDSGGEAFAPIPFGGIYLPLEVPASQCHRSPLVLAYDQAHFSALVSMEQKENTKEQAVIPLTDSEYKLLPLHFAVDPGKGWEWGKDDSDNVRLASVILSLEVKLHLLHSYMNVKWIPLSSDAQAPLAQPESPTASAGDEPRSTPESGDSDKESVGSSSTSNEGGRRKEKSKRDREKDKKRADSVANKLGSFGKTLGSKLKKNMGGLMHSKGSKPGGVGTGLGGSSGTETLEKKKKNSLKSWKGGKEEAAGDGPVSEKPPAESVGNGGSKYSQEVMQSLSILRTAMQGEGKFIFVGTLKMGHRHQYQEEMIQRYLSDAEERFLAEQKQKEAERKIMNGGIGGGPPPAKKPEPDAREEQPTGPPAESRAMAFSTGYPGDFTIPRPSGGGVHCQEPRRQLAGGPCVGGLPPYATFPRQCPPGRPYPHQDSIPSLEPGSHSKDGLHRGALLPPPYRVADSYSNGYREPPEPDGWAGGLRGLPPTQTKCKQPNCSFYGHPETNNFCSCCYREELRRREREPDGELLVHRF
In short, it runs like this:
as §1

Experiment [3] addresses PRPF8 (UniProt Q6P2Q9). In short, it runs like this:
as §1

Experiment [4] concerns the target T3, PSMD7 (UniProt P51665).
T3 sequence (whole entry): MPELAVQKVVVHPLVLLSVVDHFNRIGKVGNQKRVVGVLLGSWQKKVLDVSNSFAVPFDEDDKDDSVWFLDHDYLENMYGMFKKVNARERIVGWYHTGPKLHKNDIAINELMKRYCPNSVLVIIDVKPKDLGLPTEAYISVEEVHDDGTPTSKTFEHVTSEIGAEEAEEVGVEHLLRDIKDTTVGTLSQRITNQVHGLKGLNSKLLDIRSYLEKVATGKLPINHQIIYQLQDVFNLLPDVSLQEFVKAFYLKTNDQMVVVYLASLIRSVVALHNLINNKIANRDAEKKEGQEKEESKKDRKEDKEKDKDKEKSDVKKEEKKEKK
In short, it runs like this: as §1

For experiment [5], the target named is UCHL1 (UniProt P09936). In short, it runs like this: as §1
In experiment [6] the target is T4, UCHL3 (UniProt P15374).
T4 sequence (whole entry): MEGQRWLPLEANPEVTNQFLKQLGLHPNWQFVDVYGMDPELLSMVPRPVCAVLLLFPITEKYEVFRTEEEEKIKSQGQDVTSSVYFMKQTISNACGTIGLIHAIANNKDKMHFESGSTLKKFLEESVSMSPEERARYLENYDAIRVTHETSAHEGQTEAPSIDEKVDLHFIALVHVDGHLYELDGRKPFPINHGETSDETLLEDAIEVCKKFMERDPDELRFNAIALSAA
In short, it runs like this: as §1

Experiment [7] has as its target T5, UCHL5 (UniProt Q9Y5K5).
T5 sequence (whole entry): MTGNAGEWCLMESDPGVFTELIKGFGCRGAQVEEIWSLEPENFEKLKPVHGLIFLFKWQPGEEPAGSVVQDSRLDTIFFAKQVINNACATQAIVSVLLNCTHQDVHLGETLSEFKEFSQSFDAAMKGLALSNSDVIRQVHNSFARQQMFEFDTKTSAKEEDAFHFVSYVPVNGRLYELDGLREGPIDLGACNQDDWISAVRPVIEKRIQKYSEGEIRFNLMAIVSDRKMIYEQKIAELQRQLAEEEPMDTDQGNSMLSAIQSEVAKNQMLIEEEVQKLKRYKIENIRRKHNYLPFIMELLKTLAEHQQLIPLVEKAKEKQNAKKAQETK
In short, it runs like this:
as §1

Experiment [8] deals with USP10 (UniProt Q14694). In short, it runs like this: as §1
Experiment [9] deals with T6, USP15 (UniProt Q9Y4E8).
T6 sequence (whole entry): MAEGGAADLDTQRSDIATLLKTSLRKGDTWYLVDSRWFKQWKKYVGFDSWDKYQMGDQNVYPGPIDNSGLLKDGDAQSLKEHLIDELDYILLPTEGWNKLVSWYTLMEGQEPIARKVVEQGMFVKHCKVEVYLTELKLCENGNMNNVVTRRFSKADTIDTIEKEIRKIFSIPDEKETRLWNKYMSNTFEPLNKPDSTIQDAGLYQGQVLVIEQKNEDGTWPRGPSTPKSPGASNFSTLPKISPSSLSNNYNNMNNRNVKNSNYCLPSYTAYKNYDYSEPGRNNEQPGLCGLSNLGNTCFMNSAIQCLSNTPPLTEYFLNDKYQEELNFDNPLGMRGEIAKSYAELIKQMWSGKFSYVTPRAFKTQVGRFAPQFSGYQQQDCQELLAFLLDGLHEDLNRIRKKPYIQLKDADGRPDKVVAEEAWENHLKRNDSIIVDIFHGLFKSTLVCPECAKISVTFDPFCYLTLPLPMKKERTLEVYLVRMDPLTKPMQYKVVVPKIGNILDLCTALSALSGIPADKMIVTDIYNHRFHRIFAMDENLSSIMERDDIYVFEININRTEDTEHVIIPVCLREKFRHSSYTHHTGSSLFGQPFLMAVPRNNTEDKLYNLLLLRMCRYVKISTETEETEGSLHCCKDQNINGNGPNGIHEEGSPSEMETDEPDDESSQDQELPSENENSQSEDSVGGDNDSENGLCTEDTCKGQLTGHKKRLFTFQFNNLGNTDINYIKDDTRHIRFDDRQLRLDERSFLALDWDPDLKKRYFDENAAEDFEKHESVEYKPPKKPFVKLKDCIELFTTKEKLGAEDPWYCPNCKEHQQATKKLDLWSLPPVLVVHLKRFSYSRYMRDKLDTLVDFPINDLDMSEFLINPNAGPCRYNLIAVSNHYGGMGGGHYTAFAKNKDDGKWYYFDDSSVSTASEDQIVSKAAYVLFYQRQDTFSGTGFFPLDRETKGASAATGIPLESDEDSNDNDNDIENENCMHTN
In short, it runs like this:
as §1

In experiment [10] the target is USP16 (UniProt Q9Y5T5). In short, it runs like this:
as §1

Sequence of USP16 (Q9Y5T5 whole entry, looked up): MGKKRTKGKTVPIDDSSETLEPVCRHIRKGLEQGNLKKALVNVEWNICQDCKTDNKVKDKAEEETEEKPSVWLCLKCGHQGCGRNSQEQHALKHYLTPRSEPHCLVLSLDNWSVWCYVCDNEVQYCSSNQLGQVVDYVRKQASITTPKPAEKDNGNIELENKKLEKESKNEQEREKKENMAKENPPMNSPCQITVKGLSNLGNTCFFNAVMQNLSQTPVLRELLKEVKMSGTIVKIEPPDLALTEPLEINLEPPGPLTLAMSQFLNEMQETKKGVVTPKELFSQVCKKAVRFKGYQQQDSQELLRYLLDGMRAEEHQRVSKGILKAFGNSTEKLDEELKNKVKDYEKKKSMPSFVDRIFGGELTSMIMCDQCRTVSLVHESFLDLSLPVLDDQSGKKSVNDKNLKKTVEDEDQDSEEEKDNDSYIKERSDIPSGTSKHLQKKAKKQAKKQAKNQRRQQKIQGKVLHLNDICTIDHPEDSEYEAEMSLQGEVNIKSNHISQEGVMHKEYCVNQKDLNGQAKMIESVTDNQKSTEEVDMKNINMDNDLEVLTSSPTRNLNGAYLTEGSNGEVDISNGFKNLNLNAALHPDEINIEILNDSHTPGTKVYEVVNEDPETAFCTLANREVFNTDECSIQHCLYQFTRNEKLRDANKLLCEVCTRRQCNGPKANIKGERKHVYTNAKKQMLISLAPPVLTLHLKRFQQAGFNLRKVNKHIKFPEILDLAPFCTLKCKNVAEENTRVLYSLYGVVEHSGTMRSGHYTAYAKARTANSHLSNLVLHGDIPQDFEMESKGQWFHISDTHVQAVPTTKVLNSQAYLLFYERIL
Sequence of UCHL1 (P09936 whole entry, looked up): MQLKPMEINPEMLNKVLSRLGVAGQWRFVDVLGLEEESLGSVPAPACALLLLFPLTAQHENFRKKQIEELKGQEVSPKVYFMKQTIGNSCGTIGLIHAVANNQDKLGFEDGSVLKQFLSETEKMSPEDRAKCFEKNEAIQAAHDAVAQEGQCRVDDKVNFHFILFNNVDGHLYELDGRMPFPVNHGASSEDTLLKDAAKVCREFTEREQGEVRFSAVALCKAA
Sequence of USP10 (Q14694 whole entry): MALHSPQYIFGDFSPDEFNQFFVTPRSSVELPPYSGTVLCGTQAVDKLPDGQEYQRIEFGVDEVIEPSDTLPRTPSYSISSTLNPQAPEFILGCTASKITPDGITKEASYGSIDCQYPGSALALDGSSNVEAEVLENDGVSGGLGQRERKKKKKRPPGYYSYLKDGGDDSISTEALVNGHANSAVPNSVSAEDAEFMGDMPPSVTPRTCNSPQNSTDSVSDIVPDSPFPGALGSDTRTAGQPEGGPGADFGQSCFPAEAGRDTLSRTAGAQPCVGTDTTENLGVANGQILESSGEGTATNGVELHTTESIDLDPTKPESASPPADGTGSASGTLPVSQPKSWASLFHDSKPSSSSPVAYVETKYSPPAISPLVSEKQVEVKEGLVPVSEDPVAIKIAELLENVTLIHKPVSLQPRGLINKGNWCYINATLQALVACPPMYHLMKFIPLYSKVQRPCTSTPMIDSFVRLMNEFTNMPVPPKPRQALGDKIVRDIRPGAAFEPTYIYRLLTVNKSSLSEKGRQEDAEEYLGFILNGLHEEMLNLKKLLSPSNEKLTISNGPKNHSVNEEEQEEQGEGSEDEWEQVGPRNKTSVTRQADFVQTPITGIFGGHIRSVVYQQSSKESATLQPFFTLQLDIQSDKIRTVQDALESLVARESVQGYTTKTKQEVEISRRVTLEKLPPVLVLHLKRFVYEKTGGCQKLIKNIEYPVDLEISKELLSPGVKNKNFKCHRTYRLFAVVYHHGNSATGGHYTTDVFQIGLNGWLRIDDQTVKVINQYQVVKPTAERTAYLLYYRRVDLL

As for `O=C(CCl)N[C@H]1CC[C@@H](CO)CC1`, the “log2 ratio of Biotin-Ahx-Ub-VS probe labelling” value (“log2 ratio” below) in experiment [1] was -0.662; in [2] it was -1.44 (active); in [3] it was -0.24; in [4] it was -0.201; in [5], -2.47 (active); in [6] it was -0.884. For the same compound, the “log2 ratio” value was -0.9 in [7], -0.226 in experiment [8], -0.938 in [9] and -0.292 in experiment [10].

As to `COc1ccc(Cl)cc1NC(=O)CCl`, the “log2 ratio” value in [1] is -0.594; in [2], -1.29 (active); in [3], -0.0117; in [4], -0.241; in experiment [5], -1.01 (active); in experiment [6], -0.0348. For the same compound, the “log2 ratio” value is -0.501 in [7], -0.263 in [8], -0.674 in experiment [9] and -0.286 in experiment [10].

In the case of `COc1ccccc1C(C)NC(=O)CCl` (stereo not given), the “log2 ratio” value in experiment [1] was -0.401; in experiment [2], -0.997; in experiment [3], -0.14; in [4], -0.451; in [5], -1.47 (active); in [6], -1.18 (active). In addition, the “log2 ratio” value was -0.318 in [7], -0.0811 in experiment [8], -0.251 in experiment [9] and -0.386 in experiment [10].

Turning to `Cc1cc(Cl)ccc1NC(=O)CCl`, the “log2 ratio” value was -0.0452 in experiment [1]; -0.649 in [2]; 0.192 in [3]; 0.0336 in experiment [4]; -1.46 (active) in [5]; 0.0619 in experiment [6]. Further, the “log2 ratio” value is -0.109 in experiment [7], -0.132 in [8], -0.218 in experiment [9] and -0.157 in [10].

Consider `Cc1cccnc1NC(=O)C1CCN(C(=O)CCl)CC1.Cl`, for which the “log2 ratio” value in experiment [1] was -0.127; in [2], -0.284; in [3] it was -0.0508; in experiment [4], -0.189; in experiment [5], -1.33 (active); in [6] it was 0.088. Further, the “log2 ratio” value in experiment [7] was -0.328; in experiment [8] it was -0.146; in [9] it was -0.24; in experiment [10], 0.018.

Consider `COc1ccc(CN(C)C(=O)CCl)cc1`, for which the “log2 ratio” value in [1] is -0.199; in experiment [2], -0.373; in experiment [3] it was 0.0533; in experiment [4], -0.411; in experiment [5] it was -1.22 (active); in experiment [6], 0.249. The “log2 ratio” value in experiment [7] was -0.235; in experiment [8], -0.213; in experiment [9] it was -0.112; in experiment [10] it was 0.163.

Regarding `O=C(CCl)NCC(=O)N1CCCC1`, the “log2 ratio” value in experiment [1] was -0.139; in experiment [2] it was -0.187; in [3] it was -0.0276; in experiment [4], -0.18; in [5] it was -1.42 (active); in [6], 0.0513. Moreover, the “log2 ratio” value in [7] was -0.323; in [8], -0.0856; in [9], -0.0663; in experiment [10], 0.0192.

In the case of `C#Cc1cccc(NC(=O)CCl)c1`, the “log2 ratio” value in experiment [1] is -0.196; in experiment [2] it was -1.43 (active); in experiment [3], 0.296; in [4] it was -0.0915; in experiment [5], -1.61 (active); in [6] it was -1.39 (active). Besides, the “log2 ratio” value in experiment [7] was -0.324; in experiment [8] it was -0.0542; in [9], -0.414; in [10] it was -0.23.
